In all, about 96,000 compounds went through this assay and about 19,000 (20%) were called active. The list is a sample of the results. Unmarked numbers belong to inactive results.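 The calls were made as follows: active = blocking of liver enzyme CYP2C9 beyond about 50% at 5 µM (limit read from the data); inactive = the rest.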

Cytochrome P450 2C9 (Homo sapiens), sequence (P11712 whole entry, looked up): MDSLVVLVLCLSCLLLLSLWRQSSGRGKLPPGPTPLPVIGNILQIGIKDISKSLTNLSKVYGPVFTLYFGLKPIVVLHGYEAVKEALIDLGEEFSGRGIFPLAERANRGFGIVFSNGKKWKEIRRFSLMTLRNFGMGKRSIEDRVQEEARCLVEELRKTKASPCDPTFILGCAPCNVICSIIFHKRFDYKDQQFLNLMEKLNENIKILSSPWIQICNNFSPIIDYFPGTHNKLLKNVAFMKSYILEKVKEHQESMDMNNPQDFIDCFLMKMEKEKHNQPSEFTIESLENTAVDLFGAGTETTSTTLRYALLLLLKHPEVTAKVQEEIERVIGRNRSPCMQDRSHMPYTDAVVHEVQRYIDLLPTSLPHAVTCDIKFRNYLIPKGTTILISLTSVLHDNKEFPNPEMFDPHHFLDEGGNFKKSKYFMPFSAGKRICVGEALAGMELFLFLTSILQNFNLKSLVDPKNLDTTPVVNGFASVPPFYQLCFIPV

The assay addresses Cytochrome P450 2C9 (Homo sapiens) (UniProt P11712). The assay can be described thus: blockers of cytochrome P450 2C9 activity – biochemical, luminescence, ADME assay, primary screen (AID 777). The conditions noted are these: CYP2C9 Supersomes, luciferin-H conversion, at 5 µM, stronger effect = higher value.
As to `O=C1CCC(=O)N1CCOP1(=O)COc2ccccc2OC1`, the inhibition (commonly the change of the read-out against control, counted positive when it falls) is -19.3%.

As to `CSc1ccc(S(=O)(=O)Nc2cccc(F)c2)cc1`, the inhibition is 93.8% (active).

For `Cc1c(NC(=O)c2coc(=O)c(Br)c2)c(=O)n(-c2ccccc2)n1C`, the inhibition is -1.3%.

As to `CCOc1ccc(CCNC(=O)C2CCN(c3ccc(N4CCOCC4)nn3)CC2)cc1OCC`, the inhibition was 14%.

As for `CCOC(=O)C1=NNC2(c3ccc(Cl)cc3)C(=O)N(c3cc(C)cc(C)c3)C(=O)C12` (stereo unspecified), the inhibition is 64.1% (active).

For `CCOc1cccc(-c2nn3c(-c4ccccn4)nnc3s2)c1`, the inhibition is 23.2%.

With `CC1(C)SC2c3ccccc3C(=O)N2[C@@H]1C(=O)NCc1ccco1` (stereo partly specified), the inhibition is 57.9% (active).

For the molecule `O=C(Cn1cnc2c(nnn2-c2ccccc2)c1=O)N1CCC(Cc2ccccc2)CC1`, the inhibition is -30.4%.

As to `Nc1nc(Br)c2ccccc2c1-c1ccc(F)cc1`, the inhibition was 2.2%.

With `CCCC(C)C(=O)Nc1ccc(NC(C)=O)cc1` (stereo unspecified), the inhibition is 9.5%.

As to `O=C(NCC1CCCO1)C(C(=O)c1ccccc1)n1cc(Cl)ccc1=O` (stereo unspecified), the inhibition is -9.3%.

For `CCOC(=O)c1c(NC(=S)NC(=O)c2ccco2)sc2c1CCCC2`, the inhibition is 0.4%.

For the molecule `CCOC(=O)c1cc(NC(=O)c2cccnc2)cc(C(=O)OCC)c1`, the inhibition is 37.8%.

For the molecule `O=C(COc1ccc2c(C(F)(F)F)cc(=O)oc2c1)Nc1ccc2c(c1)OCCO2`, the inhibition is 22.6%.

Regarding `C=CCn1c(SCc2csc(C)n2)nc2scc(-c3ccc(C)o3)c2c1=O`, the inhibition is 48%.

As to `Cc1ccc(F)c(NC(=O)CCc2ccccc2)c1`, the inhibition is -15.7%.

Regarding `Cc1cc(C)cc(NC(=O)c2cccc(NC(=O)C3C4CC5OC(=O)C3C5C4)c2)c1` (stereo unspecified), the inhibition is -1.1%.

Take `NC(=O)C1(N2CCCCC2)CCN(C(=O)c2ccc(C#Cc3ccccc3)o2)CC1`: the inhibition was 71.6% (active).

As for `CC(C)C(=O)Nc1cccc(C(=O)Nc2ccc3c(c2)OCO3)c1`, the inhibition was 57.2% (active).

As for `CCOCC(=O)Nc1cc(OC)c(Cl)cc1OC`, the inhibition is 13.3%.

Consider `COc1ccccc1CCNC(=O)c1cnccn1`, for which the inhibition was -35.8%.

Consider `Cc1ccc(C(=O)Nc2ccc3c(c2)OCO3)cc1S(=O)(=O)N1CCCCC1`, for which the inhibition was 93.3% (active).

For the molecule `Cc1ccc(Nc2nc(CSc3nnnn3-c3ccccc3)cc(=O)[nH]2)cc1`, the inhibition was 42.5%.

In the case of `O=C1c2cccc3cc(Br)cc(c23)C(=O)N1Nc1ccccc1`, the inhibition is -74%.

Take `Cc1cccc(Cn2c(N3CCN(c4ccccc4)CC3)nc3c2c(=O)n(C)c(=O)n3C)c1`: the inhibition was 66.1% (active).

`COC(=O)C1C(=O)NCC1c1ccc(OC)cc1` (stereo unspecified): the inhibition was -19.7%.

As for `Cc1ccc(SCC2=NNC(=O)C2)cc1`, the inhibition is -7.3%.

As for `CCOC(=O)c1ccc(N2C(=O)CC(N3CC(C)OC(C)C3)C2=O)cc1` (stereo unspecified), the inhibition was 5.1%.

On to `Cc1cccc(NC(=O)C2CCN(S(=O)(=O)c3cccc4cccnc34)CC2)c1`, for which the inhibition is -180%.

In the case of `CCOc1c(OC)cc(C2C(C#N)=C(N)Oc3n[nH]c(-c4ccncc4)c32)cc1OC` (stereo unspecified), the inhibition was 20.1%.

In the case of `COC(=O)c1ccc(C(=O)OC)c(NC(=S)N2CCCCC2)c1`, the inhibition is 14%.

Regarding `Cc1noc(C)c1CSCC(=O)Nc1nc2ccc(Oc3ccccc3)cc2s1`, the inhibition was 44.1%.

Take `CCN1CCc2c(C#N)c(NCc3ccccc3)nc(NCCO)c2C1`: the inhibition was 35.5%.

For the molecule `CC(C)c1cc(C(=O)O)on1`, the inhibition was -15.7%.

Consider `O=C(CSc1ncn[nH]1)Nc1ccnc2ccccc12`, for which the inhibition is 35.2%.

In the case of `CN1CCN(S(=O)(=O)c2ccc(N3CCN(S(=O)(=O)c4cccs4)CC3)nc2)CC1`, the inhibition is 49.3%.

With `CCn1c(=O)c(=O)n(CC)c2cc(S(=O)(=O)N3CCc4ccccc43)ccc21`, the inhibition was 96.5% (active).

For `CN1CCN(CC(=O)C23CC4CC(CC(C4)C2)C3)CC1`, the inhibition was 5.7%.

Turning to `COc1ccc(C(=O)n2nc(-c3ccc(Cl)cc3)nc2N)cc1OC`, the inhibition was -12.4%.

For the molecule `COc1ccc(N(CCC#N)S(=O)(=O)c2ccc(Cl)cc2)cc1`, the inhibition is 19.8%.

Consider `Cc1ccc(-c2csc(N(Cc3ccco3)C(=O)c3cccs3)n2)cc1`, for which the inhibition is 91.6% (active).

Take `COc1ccc(OC)c(/C=N/NC(=O)CSc2nnc(C)n2-c2ccccc2)c1`: the inhibition is 20.2%.

As to `CCC(CC)C(=O)N1CC(=O)Nc2ccc(Br)cc2C1c1ccccc1` (stereo unspecified), the inhibition was 49.6%.

Consider `O=C1CC(NNc2ccccc2)C(=O)N1c1cccc(Cl)c1` (stereo unspecified), for which the inhibition was 0.1%.

`Cc1ccc(Nc2nc(-c3sc(NC(=O)c4ccccc4)nc3C)cs2)cc1`: the inhibition is 3.8%.

`O=C(Nc1ccccc1F)C1C2C=CC3(O2)C1C(=O)N(c1cccnc1)C3C(=O)NC1CCCCC1` (stereo unspecified): the inhibition was -11.1%.

For `Cc1ccc(N2CCN(c3ccc(C)cc3)C2c2ccccn2)cc1`, the inhibition is 1.3%.

As for `O=C(OCC#CCSc1nnc(-c2ccncc2)o1)c1sc2ccccc2c1Cl`, the inhibition is 30.1%.

On to `CCCC(=O)Nc1nnc(CC(=O)OCC)s1`, for which the inhibition is -12.8%.

`N#Cc1cc([N+](=O)[O-])ccc1Oc1cccc(/C=N/NC(=O)c2ccc(Cl)cc2)c1`: the inhibition was 59.3% (active).

As for `COc1cc2[nH]c(=S)n(CCN3CCCCC3C)c(=O)c2cc1OC` (stereo unspecified), the inhibition is 23.6%.

Consider `Cn1c(=O)[nH]c(=O)c2c1nc(Br)n2CCCCSc1nc2ccccc2o1`, for which the inhibition was 67.6% (active).

In the case of `O=C(C1CC1)N1CCN=C1SCc1ccc(Cl)cc1`, the inhibition is 21.3%.

Consider `COc1cc(C(=O)Nc2nccs2)cc(OC)c1OC`, for which the inhibition is 42%.

Consider `CCn1c(CSc2nncn2-c2ccc(OC)cc2)nc2cc(S(=O)(=O)N(C)C)ccc21`, for which the inhibition was 50.1% (active).

As for `Cc1cc(C)n(-c2c(F)c(F)c(COC(=O)c3ccccc3)c(F)c2F)n1`, the inhibition was 2.6%.

Take `Cc1cccc(C)c1NC1=NC(=S)N(c2ccc(N(C)C)cc2)C1(C)C`: the inhibition was -27.7%.

`COC(=O)Nc1c(C)n(C)n(-c2ccccc2)c1=O`: the inhibition is -15.1%.

Take `Cc1[nH]c2ccc(S(N)(=O)=O)cc2c1C`: the inhibition was -42.1%.

On to `c1ccc2[nH]c(NCCN3CCOCC3)nc2c1`, for which the inhibition was -29.7%.

With `COc1ccc(C2CC(=O)C=C(NCC3CCCO3)C2)cc1` (stereo unspecified), the inhibition was 9.3%.

As to `Cc1ccc(-c2n[nH]c(=S)n2/N=C/c2cc3c(cc2[N+](=O)[O-])OCO3)cc1`, the inhibition is 18%.

For `O=C(O)CCSc1nnc(-c2ccccc2)n1-c1ccccc1`, the inhibition is -14.5%.

For the molecule `COc1ccc(C2CC(c3ccccc3)Nc3ncnn32)cc1` (stereo unspecified), the inhibition was 23.9%.

`Cc1nnc(SCC(=O)Nn2cnnc2)s1`: the inhibition is 29.8%.

As to `CC1CCC2(CC1)NC(=O)N(CC(=O)c1cccn1C)C2=O` (stereo unspecified), the inhibition was -21.9%.

On to `CN(CCCNC(=O)CN1C(=O)CC(C)(C)S(=O)(=O)c2ccccc21)C1CCCCC1`, for which the inhibition was 9.9%.

For `O=C(Cc1cccs1)N1CCCC(c2nc(-c3ccc(S(=O)(=O)N4CCCC4)cc3)no2)C1` (stereo unspecified), the inhibition was 47.8%.

For `COc1cc(C2C(C(=O)c3sc(C)nc3C)=C(O)C(=O)N2CCN(C)C)cc(OC)c1OC` (stereo unspecified), the inhibition was 79% (active).

Turning to `Cn1c(Cn2nnc3ccccc32)nnc1SCC(=O)c1ccccc1F`, the inhibition is 28.6%.

`Nc1cc(OC(=O)c2ccccc2Br)nn1S(=O)(=O)c1ccccc1`: the inhibition was 61.5% (active).

For `CCOC(=O)/C(=C\c1ccc([N+](=O)[O-])cc1)C(=O)c1cc(C(C)=O)c(Nc2ccccc2)s1`, the inhibition was 76.2% (active).

Take `COc1ccccc1NS(=O)(=O)N(C)C`: the inhibition was -23%.

With `COc1cccc(C(=O)Nc2ccc(NC(=O)c3ccco3)cn2)c1`, the inhibition is 23.4%.

Regarding `CCN(CC)CCCNC(=O)c1cc(-c2cccc(Cl)c2)on1`, the inhibition was 10.4%.

Consider `COc1cccc(-c2cnc(OC(C)(C)C)nc2OC(C)(C)C)c1`, for which the inhibition is 6.8%.

On to `COc1ccc2nc(NC3=NCN(CC4CCCO4)CN3)nc(C)c2c1` (stereo unspecified), for which the inhibition is 1.3%.

Consider `O=c1cc(CO)oc(CN2CCC(Cc3ccccc3)CC2)c1O`, for which the inhibition is 4.2%.

For `CN=C1SC(CC(=O)Nc2ccc(C(=O)O)cc2)C(=O)N1C` (stereo unspecified), the inhibition is 8.3%.

Consider `Cc1ccccc1NC(=O)c1cnn(-c2ccccc2)c1NC(=O)c1ccco1`, for which the inhibition was 1.2%.

In the case of `O=C(c1ccco1)N1CCN(C(=O)C2CC(c3ccc(Cl)c(Cl)c3)=NO2)CC1` (stereo unspecified), the inhibition was 43.9%.

Consider `CCCCSc1nnc(-c2ccc(C)cc2)o1`, for which the inhibition was 31.3%.

Turning to `CN1CCN(S(=O)(=O)c2ccc3[nH]cc(C(=O)O)c(=O)c3c2)CC1`, the inhibition is 2.4%.

`Cn1cccc1C(=O)NC(=O)COC(=O)Cc1coc2ccc3ccccc3c12`: the inhibition is -91.7%.

Regarding `COCCCNC(=O)c1ccc2c(c1)ncn2-c1ccccc1OC`, the inhibition is -38.2%.

Consider `COC(=O)C1=C(Nc2ccc(OC)cc2)C=C(C)C(C(=O)OC)C1c1ccc(C)cc1` (stereo unspecified), for which the inhibition is 51.9% (active).

Regarding `O=C(Nc1ccccc1N1CCN(c2ccccc2)CC1)c1cccc(F)c1`, the inhibition is 81.1% (active).

Consider `Cc1csc(NC(=O)C2CCCN2C(=O)OCC(C)C)n1` (stereo unspecified), for which the inhibition was 21.7%.

`COc1ccc(S(=O)(=O)Nc2ccc3oc(C)c(C(C)=O)c3c2)cc1`: the inhibition is 67.2% (active).

As to `Cn1cccc1C1(C(F)(F)F)NCCNC1=O` (stereo unspecified), the inhibition is 72% (active).

As to `Nc1nc2n(n1)C(c1ccco1)CC(c1ccc(Cl)c(Cl)c1)N2` (stereo unspecified), the inhibition was 50% (active).

With `CC1Cc2cc(/C(O)=C3\C(=O)C(=O)N(CCN4CCOCC4)C3c3ccccc3F)ccc2O1` (stereo unspecified), the inhibition was 0.8%.

On to `CCCCNc1nc2c(c(=O)[nH]c(=O)n2C)n1CCOc1ccccc1`, for which the inhibition was 23.9%.

On to `CC1CCCCC1NC(=O)CSc1nnc(N)s1` (stereo unspecified), for which the inhibition was -16.3%.

In the case of `COc1cc2[nH]c(=O)n(CCC(=O)NC3CCN(Cc4ccccc4)CC3)c(=O)c2cc1OC`, the inhibition was -15.4%.

`Cc1ccc(NS(=O)(=O)c2c(C)[nH]c(=O)[nH]c2=O)cc1C`: the inhibition is 4.6%.

On to `COc1ccc(C(=O)N2CCc3cc(OC)c(OC)cc3C2c2cccc([N+](=O)[O-])c2)cc1` (stereo unspecified), for which the inhibition is 64.4% (active).

With `CCCC(NS(=O)(=O)c1ccc(OC)cc1)C(=O)O` (stereo unspecified), the inhibition was 12.5%.

Regarding `CCOC(=O)CSc1nnc(-c2ccco2)n1C`, the inhibition is -20.3%.

`O=C(NCc1cccnc1)c1ccc(CS(=O)(=O)c2ccc(Br)cc2)o1`: the inhibition was 95.6% (active).

With `Cc1ccc(S(=O)(=O)n2cnc3ccccc32)c(C)c1`, the inhibition was -7.6%.

The record behind these values is PubChem BioAssay AID777 (Sanford-Burnham Center for Chemical Genomics, 2007).
